# Reference: ChEMBL document CHEMBL3988442, “University of Dundee, Small-Polar-MMV Screening Library” (2021)
# The whole screen tested about 48,000 compounds, of which about 13,000 (27%) showed an effect of 50% or more. Some of the results follow.
# Test system: Wolbachia pipientis
# Test: Anti-Wolbachia Cell-Based Screen
# Assay type: functional
# Design: scale not given: in the data most compounds retested in dose-response had high values
# Settings: 5 µM
row,Structure (SMILES),Percent Effect
1,CNS(=O)(=O)CC(=O)N1CCC(c2ccc(F)c(F)c2)CC1,-2.799%
2,CCN(C)c1ccc(CNS(=O)(=O)C2CCOCC2)cc1F,3.098%
3,CCN(CCNC(=O)c1cccc(C)c1C)C1CC1,95.34%
4,N#Cc1cccc(CN2C[C@H](NC(=O)C3CC3)[C@H]3OCCC[C@H]32)c1.O=C(O)C(F)(F)F,100.2%
5,Cn1c(CN2CCN(CC3CC3)CC2)nnc1C1CCC1,-1.801%
6,CN1CCC(NCC2(O)CCCN(Cc3ccccc3F)C2=O)CC1 (stereo unspecified),-22.31%
7,O=C(O)c1ccc2c(c1)C1(CCCCC1)CN2C(=O)c1cccc(F)c1,-4.529%
8,O=C(O)C(F)(F)F.O=C1CC2(CCCCN2CC2CC2)CN1c1ccccc1 (stereo unspecified),-2.383%
9,CCc1cnc(N)nc1N(C)CCc1cnn(C)c1,112.4%
10,CN1[C@H]2CC[C@@H]1CN(C(=O)c1nnc3n1CCCC3)CC2,1.056%
11,OC1(CN2CCCC2)COCCN(c2ncnc3[nH]cnc23)C1 (stereo unspecified),9.273%
12,CN(CC(=O)N1CCC(Oc2ccccc2)CC1)c1cnccn1,-0.02384%
13,CCN1C(=O)CCC12CCCN(Cc1nccs1)C2.O=C(O)C(F)(F)F (stereo unspecified),30.34%
14,CS(=O)(=O)N1CCc2[nH]cnc2C12CCN(C1CCOCC1)CC2,0.6109%
15,Cn1ncc2c1C(COCC1CC1)CN(Cc1cccnc1)C2 (stereo unspecified),-4.691%
16,CCCS(=O)(=O)CC(=O)N1CCN(CC2CC2)c2ccccc21,-17.3%
17,O=C(NCCC1=CCCCC1)NCc1nnc2n1CCC2,7.36%
18,Cn1cc(C2=NOC(C(=O)NC3(c4ccccc4F)CCCC3)C2)cn1 (stereo unspecified),111.1%
19,CCCc1cc(N2CCCC2Cn2cc(C)cn2)n2ncnc2n1 (stereo unspecified),-1.643%
20,OC(COCc1cccs1)CN1CCC(c2ccn[nH]2)CC1 (stereo unspecified),-8.119%
21,Cc1ncsc1CNc1cc(N2CCCC2CO)ncn1 (stereo unspecified),92.3%
22,Cc1ncnc2c1CCN(C(=O)c1ccnnc1)CC2,-1.373%
23,Cc1cc(C)nc(CNC(=O)C(c2cccnc2)N2CCOCC2)n1 (stereo unspecified),12.66%
24,Cc1cc(C(=O)N2CC(=O)Nc3cnccc32)c(Cl)cc1F,-6.598%
25,NCCCC(=O)N1CCC2(CC1)CN(C(=O)c1ccc(Cl)cc1)CCO2,114.9%
26,CC(C)NC(=O)[C@H]1CCS(=O)(=O)[C@@H]2CN(c3ncccn3)C[C@H]12,-3.711%

row,Structure (SMILES),Percent Effect
1,C[C@@H]1CN(S(=O)(=O)N2CCOCC2)C[C@@]1(O)C1CC1,13.89%
2,Cc1[nH]ccc1C(=O)N1CCC(c2nnc(Cn3ccnc3)n2C)CC1,6.251%
3,N#Cc1cccnc1N1CCCC(CO)(CCOc2ccccc2)C1 (stereo unspecified),0.3876%
4,CCN(Cc1cccc(C)c1)Cn1nc(C)c2c(C)onc2c1=O,127.1%
5,COc1ccccc1OCCC(=O)N1CCCC1Cn1cc(C)cn1 (stereo unspecified),-7.788%
6,CSc1ncccc1C(=O)NC(C)c1cccc(N2CCOC2=O)c1 (stereo unspecified),5.443%
7,CC(C)NC(=O)CC(C)NC(=O)N(C)Cc1cc(Cl)cn1C (stereo unspecified),-3.888%
8,O=C(O)C(F)(F)F.O=C(c1ccccc1)N1C[C@H]2CCC[C@@]2(COCc2ccncc2)C1,12.44%
9,Cc1nn(C)c(C)c1C1COCCN1c1ncnc2sccc12 (stereo unspecified),-13.78%
10,c1ccc(COC[C@]23COC[C@H]2CN(c2ncccn2)C3)nc1,107.1%
11,OCCN1CCN(Cc2cnc3c(-c4ccccc4)cnn3c2)CC1,-3.434%
12,CC(C)(C)n1cc(C#N)cc1NC(=O)CCS(=O)(=O)C1CCCC1,-10.01%
13,CC(C)c1nc(C2CCCN(c3cnc4ccccc4n3)C2)no1 (stereo unspecified),3.044%
14,CN(Cc1cccnc1)C[C@H]1OC[C@@H]2CCN(c3ncccn3)C[C@@H]21,-26.32%
15,O=C1NCCN(Cc2ccccc2)C1CC(=O)N1CCc2n[nH]cc2C1 (stereo unspecified),-21.59%
16,Cc1ncsc1C(=O)N1CCCC1c1c(C)nn(C)c1Cl (stereo unspecified),100%
17,CCCSc1ncc(-c2nccn2CCO)cn1,-55.57%
18,CO[C@@H]1CC[C@H]2[C@H]1OCCN2S(=O)(=O)c1cn(C)cn1,-3.329%
19,OCC1(O)CCCN(Cc2ccccc2OCCc2ccccc2)CC1 (stereo unspecified),13.11%
20,CSCCC(=O)N1CCCN(Cc2cnn(C(C)C)c2)CC1,82.47%
21,Cc1cc(C(=O)N(Cc2c(C)nn(C)c2C)C(C)C)nc(C)n1,12.98%
22,CC1(C)CCN(Cc2ccccc2-c2nc(C(C)(C)C)cc(=O)[nH]2)C1,-0.3128%
23,Cn1ccc(C(=O)Nc2nc(-c3ccc4c(c3)CCO4)cs2)cc1=O,-8.772%
24,O=C(NCC(O)COc1ccccc1)C1(c2ccc(F)cc2)CC1 (stereo unspecified),-6.241%
25,CCOc1cc(C)nc(N2CCN(Cc3nccn3C)CC2)n1,4.632%
26,O=C(Cn1ccc2ccccc21)Nc1cc(N2CCCC2)ncn1,-7.456%

row,Structure (SMILES),Percent Effect
1,CC(C)NC(=O)CS(=O)(=O)Cc1cc(Cl)c2c(c1)OCCO2,2.891%
2,CC(C)(N)C(=O)N1CCCC1c1cncc(Oc2ccc(F)cc2)n1 (stereo unspecified),9.255%
3,Cc1cnc(CN2CCN(c3ccc4nncn4n3)C(C)C2)cn1 (stereo unspecified),120.6%
4,CCN1C(=O)CCC12CCCN(Cc1ccc(F)cc1)CC2.O=C(O)C(F)(F)F (stereo unspecified),86.81%
5,Cc1ccc2nc(C(=O)N3C[C@@H](C(=O)O)[C@H](c4ccccc4)C3)cn2c1,107.2%
6,CC(NC(=O)CCc1cccs1)c1nnc2n1CCCCC2 (stereo unspecified),108.8%
7,Cc1ccc2nc(C(=O)N3C[C@@H](C(=O)O)[C@H](c4cccnc4)C3)cn2c1,96.84%
8,CCc1cc(C)c(C(=O)N2CCCC(c3nnn[nH]3)C2)o1 (stereo unspecified),6.83%
9,CN(C)C(=O)c1ccccc1NCCCOc1cccc(C#N)c1,-15.07%
10,Cc1nc(CN2CCCC(CCc3ccccc3C(F)(F)F)C2)no1 (stereo unspecified),-1.662%
11,CCOc1cccc(CCNC(=O)NC2CCc3[nH]ncc3C2)n1 (stereo unspecified),4.598%
12,c1cc(C2CCN(Cc3nc(C4CC4)no3)CC2)[nH]n1,45.49%
13,CCNc1ncnc2c1CN(C1CCCNCC1)C(=O)CN2C (stereo unspecified),112.3%
14,CNC(=O)c1cnc(/C=C/c2cc(OC)c(OC)c(OC)c2)s1,2.96%
15,Cc1cc(=O)[nH]c(-n2nc(C)c(CCC(=O)Nc3nc(C)cs3)c2C)n1,139.8%
16,COc1ccc(OC)c(CCNC(=O)NC(C)Cn2ccnc2)c1 (stereo unspecified),-5.904%
17,CCc1n[nH]c(C2CN(C(=O)c3ncoc3CC)CCO2)n1 (stereo unspecified),97.1%
18,CC1CCN(S(=O)(=O)NC(C)Cc2ccco2)CC1 (stereo unspecified),1.293%
19,COCc1cccc(CNCc2c(C)nn(C)c2N2CCOCC2)c1,117.6%
20,NC(=O)c1cc(C2CCCN(CCc3ccccn3)C2)n[nH]1 (stereo unspecified),-3.119%
21,COc1ccc(CC(=O)N2Cc3nccn3CC(CN(C)C)C2)cc1.O=C(O)C(F)(F)F (stereo unspecified),100.3%
22,O=C(NCC1CC(=O)N(CCc2ccccc2)C1)c1ccc[nH]1 (stereo unspecified),-4.58%
23,Cc1cc(Cn2cc(C(C)Cc3ccc4c(c3)OCO4)nn2)n[nH]1 (stereo unspecified),3.819%
24,Cc1ccc2c(n1)N(C)CCN(C(=O)NC1CC1)C2.O=C(O)C(F)(F)F,4.586%
25,O=C(NC[C@H]1OC[C@@H](NC2CCCCC2)[C@@H]1O)c1cccs1,2.272%
26,Cc1nccn1-c1cc(CNC(=O)c2ccccn2)ccn1,-23.44%

row,Structure (SMILES),Percent Effect
1,Fc1ccccc1CN1CCCN(c2ccc3cc[nH]c3n2)CC1,-2.258%
2,O=C(Nc1cc(C(F)(F)F)ccc1Cl)c1ccc(N2CCCC2)nn1,13.93%
3,COCCN(Cc1c(C)nn(C)c1C)C(=O)C1COc2ccccc2C1 (stereo unspecified),-13.07%
4,CC(=O)N1CCC(Oc2ccc(C#N)cn2)CC1,-7.335%
5,O=C(CCc1cscn1)N1CCCC1c1noc(C2CC2)n1 (stereo unspecified),2.466%
6,O=S1(=O)C[C@@H]2[C@H](C1)N(Cc1ncc[nH]1)CCN2C/C=C/c1ccccc1,-2.971%
7,CC(C)n1cc2cc(NC(=O)Cn3cnnn3)ccc2n1,0.8884%
8,CCc1ccsc1C(=O)NC(Cc1ccccc1)C(N)=O (stereo unspecified),1.098%
9,CCOCC1CN(CC2CC2)Cc2cnn(C)c21 (stereo unspecified),-17.33%
10,FC(F)(F)C1CCCn2c(CNCc3ccsc3)nnc21 (stereo unspecified),5.709%
11,O=C(c1ccc(NC2CC2)nc1)N1CCC(Nc2cccnn2)CC1,118.5%
12,Cn1ccnc1CN1CCC2(CCC(=O)N2CCN2CCCC2)CC1.O=C(O)C(F)(F)F.O=C(O)C(F)(F)F,107.9%
13,COc1ccc(-c2noc(CN3CCc4cncnc4C3)n2)cc1,-16.15%
14,CCN(C)C[C@H]1CC[C@@H](Cc2ccc3c(cnn3C)c2)O1,-8.878%
15,CC(=O)NCCSCCOc1cccc(Br)c1,-2.574%
16,CCn1ccnc1CN1CCCN(C(=O)c2cncnc2C)CC1,-6.711%
17,CN1CCCN(c2nc(C3CCCC3)nc3c2cnn3C)CC1,2.389%
18,CC(C)N(Cc1c[nH]nc1-c1ccc2c(c1)OCO2)Cc1nccn1C,-1.902%
19,COCC(=O)N1Cc2nc3c(C)c(-c4cccs4)nn3c(O)c2C1,99.09%
20,CS(=O)(=O)N1Cc2ccccc2CC2(CCN(Cc3ccccc3)C2)C1 (stereo unspecified),126.9%
21,CCc1[nH]c2c(CNc3cncc(C(=O)N(C)C)n3)cc(C)cc2c1C,-3.475%
22,CCN(C(=O)Nc1cccnc1OC)C1CC1,-1.512%
23,CC(C)c1cc(=O)[nH]c(-c2ccccc2CN2CCC(C)(C)C2)n1,32.6%
